PubChem BioAssay (NCATS)
Records with an inconclusive call do not appear. The source made the active and inactive calls. Calls come from the whole dose curve; as a rule, active = well fitted inhibition curve with a large enough effect; inconclusive = small, poorly fitted or top-dose-only effect; inactive = no such curve, though single readings can be large or run the other way.

Assay: Primary qHTS for inhibitors of La Crosse Virus (LACV) - induced cell death in SH-SY5Y cells (AID 1508616);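 note: top concentration of the series differs between compounds; higher means more rescue of cells from virus-induced death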
Settings: SH-SY5Y LACV cytopathicity rescue, ATP luminescence, 6 d; series mostly up to 4.29 µM
Excerpt: Assay Provider: Karin Peterson Ph.D.
National Institute of Allergy and Infection Diseases, National Institute of Health
La Crosse Virus (LACV) is a California serogroup mosquito-borne arbovirus, family Peribunyaviridae, which is an endemic pathogen in North America and can induce a rare, life-threatening neurological disease in children. LACV was first isolated in the early 1960s, from a summer "rural encephalitis" case in La Crosse, Wisconsin, USA. Since then, LACV encephalitis cases have been found in more than twenty states, with most cases in the Mississippi and Ohio River basins. The life cycle of LACV is maintained between the vector, the eastern tree-hole mosquito Aedes triseriatus, and vertebrate hosts including eastern gray squirrels (Sciurus carolinensis) and chipmunks (Tamiasstriatus grinseus). […] Most LACV infections in humans are asymptomatic or induce mild clinical symptoms of fever, headache, lethargy and vomiting. However, in some cases LACV can cause severe neuroinvasive disease, including encephalitis, meningitis, and meningoencephalitis, requiring hospitalization. To date, there is neither a licensed vaccine nor a Food and Drug Administration (FDA) approved antiviral therapy available to prevent or treat LACV encephalitis. The primary treatment for viral encephalitis is palliative care due to the lack of therapeutics. In the current study, we conducted a screen of 4,096 FDA approved and bioactive small molecules against LACV, by screening for rescue of LACV-induced cell death in SH-SY5Y cells.
LACV-induced cytopathicity assay
SEQUENCE No. (1,2, 3, etc.); […] (e.g., Cells, Incubation, Reagent, etc.); VALUE and DESCRIPTION.
1. Reagent; 2 uL; Cell solution.
3. Compounds; 23nL; Compound library
4. Reagent; 12 uL; LACV virus
6. Reagent; 24 uL; ATPLite (PerkinElmer)
7. Time; 5 min; Room temperature
8. Detection; Luminescence; View
NOTES (numbers refer to sequence above)
1. Seed 6000 SH-SY5Y cells (ATCC CRL-2266) in 2 microL/well media (DMEM/F12 10% FBS, 1x L-Glutamine, 1x Pyruvate, 1x NEAA, 1x Pen/Strep) in 384-well assay plates (tissue culture treated, white, solid bottom).
2. Incubate at 37 degrees C with 5% CO2 for 24 hr.
3. Dispense 23 nL/well compounds in DMSO via pin transfer.
4. Dispense 12 microL/well of LACV (LACV/human/1978) in media at 0.01 MOI.
5. Incubate at for 6 days at 37C 5% CO2
6. Dispense 24 microL/well of ATPLite 1step Luminescence assay system (PerkinElmer).
7. Incubate for 5 min at room temperature.
8. Read luminescence signal (Viewlux plate reader, PerkinElmer). Data was normalized with DMSO control wells containing LACV as 0%, and DMSO control wells without virus as 100%.

Row | SMILES | outcome
1 | O=c1[nH]c(=O)n([C@H]2C[C@@H](O)[C@@H](CO)O2)cc1C=CBr | inactive
2 | N[C@H]1CN(c2c(F)cc3c(=O)c(C(=O)O)cn(C4C[C@@H]4F)c3c2Cl)CC12CC2 (stereo partly specified) | inactive
3 | Cc1ccc(-n2[nH]c(C)c(N=Nc3cccc(-c4cccc(C(=O)O)c4)c3O)c2=O)cc1C | inactive
4 | CC1(C)O[C@@H]2C[C@H]3[C@@H]4CCC5=CC(=O)C=C[C@]5(C)[C@@H]4[C@@H](O)C[C@]3(C)[C@]2(C(=O)CO)O1 | inactive
5 | CCCCC(=O)O[C@]1(C(=O)CO)[C@@H](C)C[C@H]2[C@@H]3CCC4=CC(=O)C=C[C@]4(C)[C@@]3(F)[C@@H](O)C[C@@]21C | inactive
6 | CCn1c(=O)c2c(nc(C=Cc3ccc(OC)c(OC)c3)n2C)n(CC)c1=O | inactive
7 | CN[C@H](CC(C)C)C(=O)N[C@H]1C(=O)N[C@@H](CC(N)=O)C(=O)N[C@@H]2C(=O)N[C@H]3C(=O)N[C@H](C(=O)N[C@H](C(=O)O)c4cc(O)cc(O)c4-c4cc3ccc4O)[C@H](O)c3ccc(c(Cl)c3)Oc3cc2cc(c3O[C@@H]2O[C@H](CO)[C@@H](O)[C@H](O)[C@@H]2O[C@H]2C[C@](C)(N)[C@H](O)[C@H](C)O2)Oc2ccc(cc2Cl)[C@H]1O | inactive
8 | Nc1ccn(C2CO[C@H](CO)O2)c(=O)n1 (stereo partly specified) | inactive
9 | COc1ccc2cc([S+]([O-])Cc3ncc(C)c(OC)c3C)nc2c1 | inactive
10 | Cc1ccccc1C(=O)Nc1ccc(C(=O)N2CCCC(O)c3cc(Cl)ccc32)c(C)c1 (stereo unspecified) | inactive
11 | Cc1cn([C@@H]2O[C@H](CO)[C@@H](O)[C@H]2F)c(=O)[nH]c1=O | inactive
